Potency data for 17 compounds are collected here from PubChem BioAssay AID720519 (National Center for Advancing Translational Sciences (NCATS), 2013).

SMILES strings stand for the structures. Inconclusive results are not listed. Where a call stands in place of a potency, no number is given. The source made the active and inactive calls. Calls follow the shape of the dose curve; as a rule, active = well fitted activation curve with a large enough effect; inconclusive = small, poorly fitted or top-dose-only effect; inactive = flat fitted curve, though single readings scatter.

The assay is described as follows: qHTS for Inhibitors of Cell Surface uPA Generation: Confirmatory Assay for Cherry-picked Compounds. To be noted: cell surface uPA activity generation, qHTS confirmation; series mostly up to 115 µM. In a few lines:
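RAW 264.7 cells at 4000/well, incubated overnight, then treated with compounds. After 24 h at 37 C, viability was read by ATPlite luminescence. An increase in signal indicates blocked uPA-dependent LF entry.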
Background: Quantitative high-throughput screening tests each substance at several concentrations.
Regarding `COc1ccc(-c2cc(-c3ccccc3)nc3ncnn23)cc1`, the Potency result is “inactive”.

Turning to `COC(=O)CSc1nc(N2CCOCC2)c2c(c1C#N)CCCC2`, the Potency entry is “inactive”.

For `COC(=O)/C(C#N)=C/c1c(N2CCN(c3ccccc3)CC2)nc2c(C)cccn2c1=O`, the Potency entry was “inactive”.

Turning to `O=C(O)CCc1nn2c3ccccc3n(CC(=O)O)c2nc1=O`, the Potency result is “inactive”.

In the case of `O=C(Cc1ccccc1)Nc1ccc(NC(=O)c2ccccc2)c(Cl)c1`, the Potency result is “inactive”.

For `COc1ccc(OC)c(N2C(=O)CC(Cc3cc(C)cc(C)c3)C2=O)c1` (configuration not stated), the Potency entry is “inactive”.

`Cc1cccc(NC(=O)C2CCCN(S(=O)(=O)c3ccc4[nH]c(=O)ccc4c3)C2)c1` (configuration not stated): the Potency result is “inactive”.

Regarding `Cc1cc(C)cc(NC(=O)C(OC(=O)c2ccc(O)cc2)c2ccccc2)c1` (configuration not stated), the Potency result was “inactive”.

As to `Cc1nnc2ccc(-c3ccc(NS(=O)(=O)c4ccc(Cl)s4)cc3)nn12`, the Potency entry is “inactive”.

With `COc1cccc(NC(=S)NCc2ccc3c(c2)cc(C)n3C)c1`, the Potency entry was “inactive”.

For the compound `Cc1cccc(C(=O)NCC(=O)OCC(=O)NC2CCCCCCC2)c1`, the Potency entry was “inactive”.

As for `O=C(C1CCCCN1S(=O)(=O)c1ccc(F)cc1)N1CCN(c2ccccc2F)CC1` (configuration not stated), the Potency result is “inactive”.

In the case of `C=C(C)C(=O)O[C@H]1C/C(C)=C\C(=O)/C=C(\C)[C@H](O)[C@@H]2OC(=O)C(=C)[C@@H]21`, the Potency entry is “inactive”.

As to `Fc1ccc(N2CCN(c3nc(CN4CCOCC4)nc4scc(-c5ccccc5)c34)CC2)cc1`, the Potency result was “inactive”.

As for `COc1ccc(NC(=O)c2nn(C)c3c2CS(=O)(=O)c2ccccc2-3)cc1`, the Potency entry is “inactive”.

On to `COc1ccc(CCNC(=O)CSc2nc(N)c3c(C)c(C)oc3n2)cc1OC`, for which the Potency entry is “inactive”.

For the compound `COc1ccc(/C(C)=N/N2CCOCC2)c(O)c1`, the Potency result is “inactive”.
